# Laboratory results published in PubChem BioAssay (NCATS).
# Calls of active or inactive are those of the source. The call rests on the fitted dose curve.
# Assay: qHTS drug screen for cell cycle checkpoint inhibitors in PARPi-resistant BRCA-mutant ovarian cancer cell lines. (AID 1963452)
# Conditions: PEO1/OlaR viability, CellTiter-Glo luminescence, 96 h; stronger effect = lower value
# Method in brief: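 PEO1, PEO4 and PEO1/OlaR ovarian cancer cells, 600 per well, exposed 96 h at 37C to a dilution series. Viability read by CellTiter-Glo luminescence, normalized to DMSO and empty wells; activity summarized as Z-AUC.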
row,Compound,Z-AUC
1,CC(=O)[C@]1(N)Cc2c(O)c3c(c(O)c2[C@@H](O[C@H]2C[C@H](O)[C@H](O)CO2)C1)C(=O)c1ccccc1C3=O,-0.249 (inactive)
2,Cc1ccc(NC(=O)[C@H]2CCCN(C(=O)c3c(C)cccc3F)[C@H]2c2ccc(NC3CCCC3)cc2)cc1C(F)(F)F,-0.612 (inactive)
3,Nc1ncc(C(=O)NC2CN(C(=O)C3CC3)C2)c2ccc(-c3cccc(F)c3)nc12,1.21 (inactive)

# Same assay, conditions: PEO1/OlaR viability, CellTiter-Glo luminescence, 96 h; measured here: PEO1 parental Z-AUC; stronger effect = lower value
row,Compound,Z-AUC
1,CC(=O)N[C@H]1CSSC[C@@H](C(N)=O)NC(=O)[C@H](C(C)C)NC(=O)[C@H](C)NC(=O)[C@H](Cc2cnc[nH]2)NC1=O,-0.625
2,O=C1S/C(=C\c2ccc(OCc3cccc(B(O)O)c3)cc2)C(=O)N1Cc1ccc(F)cc1,0.417
3,O=C(O)/C(S)=C/c1ccc(I)cc1,0.731
4,O=c1ncccn1[C@@H]1O[C@H](CO)[C@@H](O)[C@H]1O,-0.911
5,CC(C)OC(=O)[C@H](C)N[P@](=O)(OC[C@H]1O[C@@H](n2ccc(=O)[nH]c2=O)[C@](C)(F)[C@@H]1O)Oc1ccccc1,0.659
6,Cc1nc(C)c(CN2CCN(C(c3ccc(F)cc3)c3ccc(F)cc3)CC2)nc1C,0.777
7,C=C1/C(=C/C=C2\CCCC3(C)[C@@H]([C@H](C)/C=C/C=C/C(O)(CC)CC)CC[C@@H]23)C[C@@H](O)C[C@@H]1O (some centres not stated),-0.195
8,Nc1cccc2c1CN([C@H]1CCC(=O)NC1=O)C2=O,0.928
9,C[C@H]1CN(C2COC2)CCN1c1ccc(Nc2cc(-c3ccnc(N4CCn5c(cc6c5CC(C)(C)C6)C4=O)c3CO)cn(C)c2=O)nc1,0.727
10,CN(CCOc1ccc(-c2ccc3c(c2)OCO3)cc1C(C)(C)C)CC(=O)O,1.02
11,C=CC(=O)N1C[C@H](Nc2ncnc3[nH]ccc23)CC[C@@H]1C,-0.501
12,COc1cc(-c2cn(C)c(=O)c3cnccc23)cc(OC)c1CN(C)C,0.545
13,CC(C)(CO)n1cc(C(=O)c2cncc(NC(=O)Cc3ccc(Cl)cn3)c2)c2cnc(N)nc21,0.879
14,CCn1c(=O)c2c(nc(/C=C/c3ccc(OC)c(OC)c3)n2C)n(CC)c1=O,0.401
15,CCC(=O)OCC(=O)C1(OC(=O)CC)C(C)CC2C3CCC4=CC(=O)C=CC4(C)C3(F)C(O)CC21C (configuration not stated),0.623
16,O=C(Cc1ccccc1)Nc1nnc(CCSCCc2nnc(NC(=O)Cc3ccccc3)s2)s1,1.23
17,Cc1[nH]nc2ncc(C(=O)N3CCC[C@H]3c3ccc(Cl)cc3)cc12,0.0336
18,NS(=O)(=O)Oc1ccc2c3c(c(=O)oc2c1)CCCCC3,0.12
19,Fc1ccc(-c2csc3ncnc(NCc4ccc5c(c4)OCO5)c23)cc1,0.157
20,CC(=O)N1CCC(Nc2cc(C(=O)NC[C@H](O)CN3CCc4ccccc4C3)ncn2)CC1,0.224

row,Compound,Z-AUC
1,Nc1cc(COc2c(Cl)cc(C[C@H](N)C(=O)O)cc2Cl)c2oc(-c3ccccc3)nc2c1,-0.255
2,C=CC(=O)N1CC(N2CCN(C(=O)CNc3cc(C4(C)CC4)c(Cl)cc3O)CC2)C1,-0.485
3,COc1ccc(S(=O)(=O)NCc2ccc(C(=O)NCCc3ccc(Cl)cn3)cc2)cc1,-0.947
4,CCOCOC[C@H](C[C@H](C)C(=O)NO)NC(=O)c1ccc(Oc2ccccc2)cc1,0.894
5,CN(C(=O)CNC(=O)/C=C/c1cccc(Cl)c1)C1CCS(=O)(=O)CC1,-0.958
6,OCCOc1ccc(/C(=C(/CCCl)c2ccccc2)c2ccccc2)cc1,0.225
7,CNS(=O)(=O)Nc1nccc(Cc2c(C)c3ccc(Oc4ncccn4)cc3oc2=O)c1F,-1.08
8,C=CC(=O)Nc1cc(N2CCN(CC)CC2)ccc1Nc1cc(N(C)C(=O)Nc2c(Cl)c(OC)cc(OC)c2Cl)ncn1,0.686
9,CC(C)Oc1ccc(-c2nn([C@@H](C)c3oc4ccc(F)cc4c(=O)c3-c3cccc(F)c3)c3ncnc(N)c23)cc1F,-0.265
10,Ac-PHSCN-NH2,0.449
11,CS(=O)(=O)c1ccc([C@@H](CC2CCCC2)C(=O)Nc2nccs2)cc1,0.607
12,CCS(=O)(=O)N1CCC(C(C)n2c(C)c(C(=O)NCc3c(OC)cc(C)[nH]c3=O)c3ccccc32)CC1 (configuration not stated),0.975
13,CCOc1ccc(-n2c([C@@H](C)N(Cc3cccnc3)C(=O)Cc3ccc(F)c(C(F)(F)F)c3)nc3ncccc3c2=O)cc1,1.42
14,COc1cc(-c2cn(C)c(=O)c3cnccc23)c(OC)cc1CN(C)C,-0.655
15,COC(=O)C1=C(C)NC(c2ncc(F)cc2F)=N[C@@H]1c1ccc(F)cc1Cl,1.02
16,CCCN(CCC)C(=O)C1=Cc2ccc(-c3ccc(C(=O)N4CCCC4)cc3)cc2N=C(N)C1,-0.15
17,CC(=O)[C@]1(N)Cc2c(O)c3c(c(O)c2[C@@H](O[C@H]2C[C@H](O)[C@H](O)CO2)C1)C(=O)c1ccccc1C3=O,-0.44
18,Cc1ccc(NC(=O)[C@H]2CCCN(C(=O)c3c(C)cccc3F)[C@H]2c2ccc(NC3CCCC3)cc2)cc1C(F)(F)F,0.0404
19,Nc1ncc(C(=O)NC2CN(C(=O)C3CC3)C2)c2ccc(-c3cccc(F)c3)nc12,0.799
